TEAD-YAP inh: TEAD-YAP interaction inhibition. HEK-TIYL cells, TEAD-Gal4/YAP UAS-luciferase luminescence. inhibition, % at 9.12 µM. 640,000 tested, 1.4% active. AID 1259422; in the data active means inhibition above about 32%;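 further: 0% = median of test compound wells and 100% = reference inhibitor wells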
MITF inh: blocks human microphthalmia-associated transcription factor; AlphaScreen MITF homodimerization, bead proximity signal; inhibition, % at 2.6 µM; AID 1259374; 650,000 tested, 0.91% active; O75030; in the data active means inhibition above about 50%;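 further: 0% = vehicle wells with protein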
FBW7 act: activators of human E3 ligase FBW7. 650,000 tested, 0.13% active. Q969H0. normalized activity (activation), % at 26.1 µM. AlphaScreen FBW7–phospho-cyclin E peptide binding, activator screen; in the data active means normalized activity above about 1.9%;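 further: purified mutant Fbw7 with reduced substrate affinity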
Target sequence (Q969H0 whole entry, looked up): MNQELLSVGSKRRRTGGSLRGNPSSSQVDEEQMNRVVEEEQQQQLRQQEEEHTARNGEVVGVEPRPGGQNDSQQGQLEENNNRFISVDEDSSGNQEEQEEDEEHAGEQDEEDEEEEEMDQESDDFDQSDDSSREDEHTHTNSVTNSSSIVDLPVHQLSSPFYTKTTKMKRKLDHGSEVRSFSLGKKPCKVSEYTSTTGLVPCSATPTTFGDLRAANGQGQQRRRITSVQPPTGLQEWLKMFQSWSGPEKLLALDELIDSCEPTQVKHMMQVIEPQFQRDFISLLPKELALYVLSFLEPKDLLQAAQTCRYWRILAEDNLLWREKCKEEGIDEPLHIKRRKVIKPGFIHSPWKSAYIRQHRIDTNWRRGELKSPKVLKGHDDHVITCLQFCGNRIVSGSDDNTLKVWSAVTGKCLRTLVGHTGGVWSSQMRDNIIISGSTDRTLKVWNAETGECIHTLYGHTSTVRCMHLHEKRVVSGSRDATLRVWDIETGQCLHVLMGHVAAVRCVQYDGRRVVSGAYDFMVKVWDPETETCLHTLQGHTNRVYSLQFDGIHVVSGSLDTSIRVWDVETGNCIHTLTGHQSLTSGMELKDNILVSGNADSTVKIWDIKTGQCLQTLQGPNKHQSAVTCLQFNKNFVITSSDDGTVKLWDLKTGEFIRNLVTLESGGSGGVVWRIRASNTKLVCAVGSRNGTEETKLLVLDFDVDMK
GPR151 activ: human GPR151 activation | PathHunter beta-arrestin GPR151 cells, luminescence | Q8TDV0 | 650,000 tested, 1% active | activation, % at 11.2 µM; in the data active means activation above about 4.9%;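 further: 0% = median of compound wells and 100% = cells with positive control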
MITF confirm: human MITF inhibition, confirmation | inhibition, % at 2.6 µM | AlphaScreen MITF homodimerization, biotin/His-MITF beads | AID 1259372 | 4,700 tested, 16% active | shares compounds with MITF inh;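 active means inhibition above a cutoff derived from the DMSO control wells, cut at about 28% in these data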;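 further: 0% = MITF dimer wells with DMSO only; inhibitors lower the bead chemiluminescence by keeping MITF from dimerizing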
AS interf DR: AlphaScreen optical interference, dose response counter-screen; AID 1259373; AlphaScreen optical interference counterscreen, cell-free; IC50, µM; shares compounds with MITF inh; 480 tested, 6% active; call rule not given here
AS interf ctr: counter-screen: compounds optically interfering with AlphaScreen. inhibition, % at 2.6 µM. shares compounds with MITF inh. LysRS AlphaScreen counterscreen, signal interference, triplicate. 4,700 tested, 7.6% active;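 active means inhibition above a cutoff derived from the DMSO control wells, cut at about 30% in these data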
An asterisk follows results filed as active; nt = not tested or not shown. Shown are actives, neighbours in structure and some others; about 3.5% of the full set was active somewhere.

SMILES	TEAD-YAP inh	MITF inh	FBW7 act	GPR151 activ	MITF confirm	AS interf ctr	others
CC(=O)Nc1ccc(OS(=O)(=O)c2ccccc2[N+](=O)[O-])cc1	-22.7	55.9*	-0.2	-0.5	-7.8	-1.8
COC(=O)Cn1cc(/C=C2/NC(=O)N(c3cccc(Cl)c3)C2=O)c2ccccc21	1.6	-2.9	0.1	1.7	nt	nt
CCN1CCN(CC(=O)NCc2ccco2)CC1	8.6	80.0*	0.1	-0.5	13.2	4.5
COc1cc(OC)cc(C(=O)N2CCN(Cc3ccc(Cl)cc3)CC2)c1	10.3	57.7*	-0.1	-1.0	27.0	14.6
COC(=O)Cn1c(=O)c2c(nc3n2CC(C)CN3c2cccc(Cl)c2C)n(C)c1=O (stereo not given)	1.7	10.2	0.0	0.7	nt	nt
Cc1ccc(C(=O)COC(=O)C(C(C)C)N2C(=O)C3C4C=CC(C4)C3C2=O)cc1[N+](=O)[O-] (stereo not given)	-2.6	82.0*	-0.1	1.8	7.5	10.7
CCOc1ccccc1NC(=O)c1nnn(-c2cccc(OC)c2)c1C	-9.0	-12.3	0.0	0.3	nt	nt
Cc1ccnc2nc(C(=O)Nc3nc(-c4cccs4)cs3)nn12	-17.4	14.5	-0.3	-0.5	nt	nt
CCN(C(=O)CCc1nc(-c2ccc(C)cc2)no1)c1ccc(F)cc1	13.6	2.8	-0.1	1.1	nt	nt
Cc1ccc(/C(C#N)=C\c2ccco2)cc1	-40.2	55.7*	0.1	-1.1	42.1*	1.2	AS interf DR=>6.48
O=C(Nc1ccc(Cl)cc1Cl)c1cnccn1	-10.7	5.0	0.0	-0.3	nt	nt
CCCCNC(=O)CCCCCn1nnc2ccccc2c1=O	-5.0	72.8*	-0.1	0.3	-0.3	-0.8
O=C(CCN1CCCCC1)Nc1ccccc1F	-3.8	-9.8	-0.1	-1.8	nt	nt
Cc1onc(-c2ccccc2)c1C(=O)Nc1cccc(C#N)c1	7.6	70.1*	1.1	-0.1	8.7	8.8
COc1ccc(Cn2c(=O)[nH]c3ncccc3c2=O)cc1	4.3	-14.7	0.1	-1.4	nt	nt
Cc1ccc(C)c(NC(=O)CC(NCCN)C(=O)O)c1 (stereo not given)	5.5	80.5*	-0.2	-0.4	35.6*	58.4*
Oc1ccc(Cn2ccnc2)c2cccnc12	14.3	108.6*	-0.4	-0.9	112.2*	99.8*
CSc1cccc(C(=O)N(CCn2cccn2)c2nc3c(C)cc(C)cc3s2)c1	-6.7	95.4*	0.0	0.0	-14.1	-5.4
CCOC(=O)N1CCN(Cc2ccc(O)c(OC)c2)CC1	18.7	19.3	0.8	-1.0	nt	nt
CCCC(C)NC(=O)Cc1ccc(Br)cc1 (stereo not given)	-14.6	50.8*	0.0	1.0	3.2	8.8
O=C(Cn1nnnc1CN1CCCCCC1)NCCCc1ccccc1	-0.5	-11.1	0.0	-0.5	nt	nt
COc1ccc(CCN=C(C)C2=C(O)C(c3ccccc3)OC2=O)cc1OC (stereo not given)	12.0	74.1*	-0.1	-1.4	3.9	7.0
CC(C)(C)c1ccc(OCCCN2C(=O)C(=O)c3ccccc32)cc1	5.8	11.6	0.4	-0.7	nt	nt
c1cnc2c(CN3CCCCC3)cccc2c1	13.2	-0.7	0.0	2.7	nt	nt
NS(=O)(=O)c1ccc(CCNC(=O)CNS(=O)(=O)c2cccs2)cc1	5.9	79.7*	0.0	-0.9	-5.3	5.1
SMILES	TEAD-YAP inh	MITF inh	FBW7 act	GPR151 activ	MITF confirm	AS interf ctr	others
CC1=C(C(=O)OCCc2ccccc2)C(c2ccccc2F)C2=C(CC(c3cccs3)CC2=O)N1 (stereo not given)	-9.1	2.2	0.1	-1.2	nt	nt
COc1ccc(C(=O)COC(=O)C(NC(=O)c2ccc(Cl)cc2)C(C)C)cc1 (stereo not given)	9.2	0.1	0.2	1.2	nt	nt
CC(CC(=O)Nc1cc([N+](=O)[O-])ccc1Cl)c1ccccc1 (stereo not given)	-12.0	2.3	0.1	-0.8	nt	nt
Cc1n[nH]c(=O)nc1NNc1ccc(C(=O)O)cc1	-1.3	56.0*	-0.1	-2.2	32.2*	10.1	AS interf DR=>6.48
CCOc1ccccc1N(C)C(=O)c1nn(-c2ccc(OC)cc2)c(=O)c2ccccc12	6.8	3.0	-0.2	-0.5	nt	nt
O=[N+]([O-])c1ccc(N2CCCc3ccccc32)c([N+](=O)[O-])c1	16.5	61.5*	-0.4	4.5	46.6*	40.5*
O=C(CC(NCc1ccccc1)C(=O)O)Nc1cccc(C(F)(F)F)c1 (stereo not given)	-4.2	89.2*	0.2	3.7	8.1	8.4
Fc1ccccc1OCCSc1nc(-c2ccccc2)c(-c2ccccc2)n1-c1ccccc1	-3.4	-36.0	-0.1	0.0	nt	nt
O=C(N/N=C/c1cc([N+](=O)[O-])ccc1O)C(=O)Nc1ccccc1OC(F)(F)C(F)F	8.0	2.3	0.1	-0.8	nt	nt
C=CCc1ccccc1OCCOCCN1CCN(C)CC1	0.0	60.5*	0.0	-0.3	-1.0	12.9
CCN(CC1CCCO1)C(=O)CCc1nnc(Cc2c[nH]c3ccccc23)o1 (stereo not given)	-5.3	-8.9	0.0	1.6	nt	nt
CC(=O)Nc1cccc(-c2cnn3c(N4CCCCC4CCO)ccnc23)c1 (stereo not given)	-3.1	-9.8	0.0	-0.1	nt	nt
O=C(CSc1nnc2ccc(-c3ccc(Cl)cc3)nn12)N1CCCc2ccccc21	-2.8	5.2	0.1	-0.5	nt	nt
CCC(CO)Nc1ccc2ncc(-c3cccc(Br)c3)n2n1 (stereo not given)	0.7	-4.7	0.1	0.2	nt	nt
Cc1ccc(C)c(NNC(=O)C(=O)NNc2cc(C)ccc2C)c1	-2.2	50.8*	-0.2	1.0	1.8	-4.4
COc1ccc(OC)c(NC(=O)C2(c3cccs3)CCOCC2)c1	0.1	0.8	-0.1	2.5	nt	nt
O=C(CNCCC1=CCCCC1)Nc1ccccc1N1CCOCC1	-0.3	76.8*	0.4	-0.8	-14.5	0.6
COc1ccc(OC(C)C(=O)Nc2ccc(C)cc2)cc1 (stereo not given)	9.9	9.9	1.1	1.7	nt	nt
CC(C)C(NC(=O)c1ccccn1)c1nnc2n1CCN(Cc1ccc(Cl)cc1)CC2 (stereo not given)	6.1	1.5	0.4	3.8	nt	nt
COc1cccc(CN2CCN(Cc3cccc4ccccc34)CC2)c1OC	-2.0	82.0*	0.0	-0.5	17.6	21.5
O=Cc1ccc(OCCCN2CCN(Cc3ccccc3)CC2)cc1	9.5	57.0*	-0.1	-0.2	6.3	10.1
O=C(C1CCCN(Cc2ccncc2)C1)N1CCc2ccccc2C1 (stereo not given)	6.0	89.9*	0.0	0.2	-12.0	-16.4
COC(=O)c1ccc(OCCCCN2CC(C)OC(C)C2)cc1 (stereo not given)	-3.5	53.9*	0.0	1.5	15.9	1.6
Cc1cc(C)n(C(=O)/C=C/c2ccco2)n1	3.6	77.6*	-0.1	-0.6	67.0*	-8.3	AS interf DR=>6.48
O=C(Nc1ccc2[nH]ncc2c1)[C@H]1CCN(C(=O)[C@H](O)CSc2ccc(Br)cc2)C1	-10.9	5.9	0.0	-0.7	nt	nt
O=C(Nc1ccccc1C(=O)O)c1ccc(Oc2ccc([N+](=O)[O-])cc2)cc1	-1.6	2.1	-0.2	0.9	nt	nt
O=C(CCc1ccccc1)N1CCc2c(nc(N3CCCC3)[nH]c2=O)C1	2.5	13.3	0.0	4.4	nt	nt

Assay outcomes as filed in PubChem.
